Shn3 inh set2 – reduces Shn3 3'UTR luciferase signal in osteoblasts; Clone20 osteoblast Shn3 3'UTR firefly luciferase, 24 h; inhibition, % at 12.5 µM; 0.52% of 360,000 active;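 active = mean inhibition of at least 75% with every replicate also reaching 75%; inconclusive = mean inhibition at least 75% but some replicate below; inactive = mean inhibition below 75%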;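 note: 0% = median of neutral control wells and 100% = pilot-screen positive control compound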
EBV LMP1 NFkB – reduces LMP1-driven NF-kappaB luciferase signal. 0.69% of 350,000 active. LMP1-induced NF-kappaB luciferase reporter cells, luminescence. inhibition, % at 12.5 µM; in the data active = inhibition above about 41%; inconclusive = no clear call, values can overlap the other calls;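 note: 0% = neutral control wells and 100% = reference inhibitor control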
EWS-Fli inh – blocks EWS/Fli oncoprotein-driven transcription; A673 NR0B1-luciferase reporter, viability-normalised; inhibition, % at 12.6 µM; 0.67% of 350,000 active; AID 651661;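 active = mean inhibition of at least 50% after viability correction, with every replicate also passing that limit; inconclusive = mean reaches 50% but only one of two replicates passes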;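 note: firefly luciferase signal divided by Alamar Blue viability fluorescence both relative to DMSO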
PAX8 inh HTS – lowers PAX8-driven luciferase in RMG-I cells | RMG-I TPO-luciferase reporter, SteadyGlo, 24 h | inhibition, % at 12.6 µM | 1.2% of 360,000 active | AID 652154;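 active = mean replicate inhibition at least 60% with every replicate also reaching 60%; inconclusive = only one of the two criteria is met; inactive = mean below 60% and not all replicates reaching 60%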;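 note: luciferase light reporting Pax8 driven TPO promoter activity; plate controls were median of neutral control wells for no effect and mitoxantrone controls for full effect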
LGR2 inh – inhibitors of bursicon-induced Drosophila LGR2 receptor cAMP signaling | 0.35% of 380,000 active | HEK293 LGR2, CRE-luciferase, bursicon-stimulated, 4 h | inhibition, % at 9.99 µM | AID 720647;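 active = drop in luminescence signal, shown as inhibition above about 50% in the replicate tests, limit read from the data, passing the limit was not always enough; inconclusive = probably only some replicates passing the limit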;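 note: agonist challenge used bursicon conditioned medium at about half maximal strength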
TRPM1 prom inh – inhibitors of MITF-driven TRPM1 promoter in melanoma cells. SK-MEL-5 TRPM1 promoter luciferase, 24 h. inhibition, % at 12.5 µM. 0.83% of 330,000 active;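 active = mean inhibition across replicates of 60% or more, whatever share of single replicates reaches that level; inconclusive = some that reach 60%, reason not given; inactive = mean inhibition across replicates below 60%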
The depositor's hits bear a star; ? = inconclusive; · = no result shown. Shown are actives, neighbours in structure and some others; about 2.2% of the full set was active somewhere.

SMILES | Shn3 inh set2 | EBV LMP1 NFkB | EWS-Fli inh | PAX8 inh HTS | LGR2 inh | TRPM1 prom inh
CCCCC(=O)NC(c1ccco1)c1cc(Cl)c2cccnc2c1O (stereo unspecified) | 78.0 | 31.1 | 46.8 | 54.2 | 30.2 | 6.4
Cc1ccc(-c2cc(NC=O)c3ncc(-c4cccc(C(=O)N(C)C)c4)n3c2)cc1 | 5.4 | · | 13.6 | 18.8 | -5.6 | ·
CN(C)CCCN(C(=O)COc1ccccc1)c1nc2ccc(F)cc2s1 | 3.4 | -8.2 | -21.2 | 0.6 | -23.2 | 3.6
CO[C@H]1CN(C)C(=O)c2cc(NC(=O)C3CCOCC3)ccc2OC[C@@H](C)N(Cc2nccs2)C[C@@H]1C | · | · | -1.8 | -15.4 | 5.1 | ·
CC(C)[C@H](CO)N(Cc1cccc(F)c1)c1nc(Nc2cccc(Cl)c2)c2ncn(C(C)C)c2n1 | 5.8 | -19.1 | -7.7 | 14.5 | · | 9.1
C[C@@H]1CCCCO[C@@H](CN(C)Cc2ccc(C(=O)Nc3ccccc3N)cc2)[C@@H](C)CN([C@H](C)CO)C(=O)c2cc(NS(=O)(=O)c3ccccc3)ccc2O1 | · | · | 9.9 | -2.5 | 5.5 | ·
O=C(CCc1ccc(S(=O)(=O)NCc2ccccc2)cc1)NCc1ccco1 | 4.9 | 14.8 | -13.7 | 156.5* | -1.8 | 15.9
Cc1ccc(NC(C(=O)c2ccccc2)c2ccccc2)cc1 (stereo unspecified) | -2.8 | 26.4 | -18.5 | 80.4* | -11.6 | -19.3
CC1(C)CC2CC(C)(CN2S(=O)(=O)c2ccc(C(=O)Nc3ccc(S(=O)(=O)N4CCOCC4)cc3)cc2)C1 (stereo unspecified) | 79.1 | -5.0 | 18.8 | 82.6* | 11.4 | 12.3
O=C(CSc1nnc(NC(=O)c2ccc3c(c2)OCO3)s1)NCc1ccco1 | 18.1 | 47.8* | 27.2 | -1.0 | 60.0* | 3.8
CCc1ccc(S(=O)(=O)Nc2cc(SCC(=O)O)c(O)c3ccccc23)cc1 | 4.3 | 2.7 | -25.6 | 22.7 | 45.2 | 46.3
Cc1noc(C)c1C(=O)Nc1ccc(N(C)C)cc1 | -1.1 | -2.9 | · | -2.1 | -0.6 | 2.4
COc1ccc(CNCC(O)COc2cccc3c2OC(C)(C)C3)cc1 (stereo unspecified) | 91.1* | 6.2 | -3.7 | -10.3 | 14.0 | 1.3
COC(=O)C1=C(C)N(Cc2cccc(C(F)(F)F)c2)C(=NCc2ccc(C(F)(F)F)cc2)NC1c1ccc(C(F)(F)F)cc1 (stereo unspecified) | · | · | 30.2 | 76.7* | 1.9 | ·
O=C(c1ccc(S(=O)(=O)Cc2ccccc2F)c([N+](=O)[O-])c1)N1CCCC1 | -2.6 | 9.3 | 16.2 | 44.4 | 45.2 | 18.2
COc1ccccc1NC(=O)Nc1nc(C(N)Cc2ccc(C(F)(F)F)cc2)cs1 (stereo unspecified) | 81.9* | · | 13.8 | -1.6 | -0.7 | ·
COc1ccc(-n2c(-c3ccc(Cl)cc3)c[n+]3c2CCc2ccccc2-3)cc1 | 75.6 | 4.2 | 22.6 | 93.6* | -0.3 | 45.2
CC(C)C#Cc1ccc2c(c1)O[C@H](CN(C)C(=O)C1CCCCC1)[C@@H](C)CN([C@@H](C)CO)S2(=O)=O | · | · | 18.6 | · | 17.4 | ·
COc1ccc(-c2ccccc2C2=CC(=O)CC(C)(C)C2=O)cc1 | 10.2 | -3.3 | 1.7 | -9.8 | -1.7 | ·
C=C1CC(COc2cc(=O)oc3ccccc23)(c2ccccc2)OC1=O (stereo unspecified) | 97.3* | 67.0* | ? | 25.4 | · | 94.1*
O=S(=O)(CC(CN1CCCC1)N1CCCC1)c1ccc2ccccc2c1 (stereo unspecified) | 14.9 | -2.4 | · | · | · | 76.2*
COc1cccc(C(=O)Nc2cccc(-c3nc4ncccc4o3)c2C)c1 | -3.3 | 2.5 | · | · | · | 2.4
Cc1ccc(S(=O)(=O)Nc2cccc3c2O[C@@H](CN(C)Cc2ccc(C(F)(F)F)cc2)[C@H](C)CN([C@@H](C)CO)C3=O)cc1 | · | · | 1.0 | · | -8.6 | ·
C[C@@H]1CN([C@@H](C)CO)C(=O)Cc2cc(NS(=O)(=O)c3ccc(F)cc3)ccc2O[C@H]1CN(C)Cc1ccc(C(F)(F)F)cc1 | · | · | 31.2 | 89.5* | 1.7 | ·
COc1ccc(OC)c(C2CC(c3ccccc3)=NN2C(=S)Nc2ccccc2)c1 (stereo unspecified) | 10.9 | 3.9 | 52.3* | 14.5 | -21.5 | 14.8
SMILES | Shn3 inh set2 | EBV LMP1 NFkB | EWS-Fli inh | PAX8 inh HTS | LGR2 inh | TRPM1 prom inh
C[C@@H]1CCCCO[C@H](CN(C)Cc2ccc3c(c2)OCO3)[C@@H](C)CN([C@H](C)CO)C(=O)c2cc(NS(C)(=O)=O)ccc2O1 | · | · | 16.8 | -2.5 | -3.4 | ·
O=S(=O)(Oc1ccccc1)c1ccc(Cl)c(Cl)c1 | -7.5 | 6.3 | -25.0 | · | -18.9 | -15.0
Cc1ccccc1C(=O)NCCCNC(=O)c1cnccn1 | 4.5 | -0.6 | 4.4 | -0.9 | 25.0 | 4.3
C[C@H](O)C#Cc1cnc2c(c1)C(=O)N([C@H](C)CO)C[C@H](C)[C@H](CN(C)Cc1ccc(-c3ccccc3)cc1)O2 | · | · | 8.9 | 87.5* | -14.6 | ·
C[C@H](CO)N1C[C@H](C)[C@H](CN(C)Cc2ccc(Cl)c(Cl)c2)OCCCC[C@H](C)Oc2ccc(NC(=O)Nc3ccc(F)cc3)cc2C1=O | · | · | 1.5 | 64.4* | 27.2 | ·
Cc1ccc(CS(=O)(=O)c2ncc(Cl)c(C(=O)Nc3nnc(C(C)C)s3)n2)cc1 | 94.9* | 39.0 | 69.8* | 28.4 | -26.6 | 79.2*
O=C(C[C@H]1C[C@H]2c3cc(NC(=O)c4cccnc4)ccc3O[C@H]2[C@H](CO)O1)NCC(F)(F)F | · | · | -9.2 | -12.8 | -2.7 | ·
COc1ccc(CC(N)c2csc(NC(=O)Nc3ccccc3Cc3ccccc3)n2)cc1 (stereo unspecified) | 48.4 | · | 57.6* | 24.2 | -6.4 | ·
COc1ccc(C(NC(=O)c2cccnc2)c2cc(Cl)c3cccnc3c2O)cc1OC (stereo unspecified) | 92.5* | 35.2 | · | · | · | 19.0
Cc1ccc(/C=C2\SC(=S)N(CCC(=O)N3CCCCC3)C2=O)cc1 | -17.1 | 1.9 | -13.5 | 5.7 | 10.7 | 5.3
CN(C)C(=O)c1cccc(-c2ccc([C@@H]3[C@@H](CO)N(C(=O)C4CCCCC4)[C@H]3C#N)cc2)c1 | · | · | -3.2 | -6.3 | -2.4 | ·

Source: PubChem BioAssay
